Laboratory results published in ChEMBL document CHEMBL3988442, “University of Dundee, Small-Polar-MMV Screening Library” (2021).

Tests used:
[1] = biological target: T1, Aspartate--tRNA(Asp/Asn) ligase (Mycobacterium tuberculosis (strain ATCC 25618 / H37Rv)) (UniProt P9WFW3); experiment: Assay for Asp RNA synthetase-1 from Mycobacterium tuberculosis; format: functional; set-up: scale not given: direction of the effect not stated beside the values; conditions: 30 µM; also: in the data most compounds retested in dose-response had high values
T1 sequence (whole entry): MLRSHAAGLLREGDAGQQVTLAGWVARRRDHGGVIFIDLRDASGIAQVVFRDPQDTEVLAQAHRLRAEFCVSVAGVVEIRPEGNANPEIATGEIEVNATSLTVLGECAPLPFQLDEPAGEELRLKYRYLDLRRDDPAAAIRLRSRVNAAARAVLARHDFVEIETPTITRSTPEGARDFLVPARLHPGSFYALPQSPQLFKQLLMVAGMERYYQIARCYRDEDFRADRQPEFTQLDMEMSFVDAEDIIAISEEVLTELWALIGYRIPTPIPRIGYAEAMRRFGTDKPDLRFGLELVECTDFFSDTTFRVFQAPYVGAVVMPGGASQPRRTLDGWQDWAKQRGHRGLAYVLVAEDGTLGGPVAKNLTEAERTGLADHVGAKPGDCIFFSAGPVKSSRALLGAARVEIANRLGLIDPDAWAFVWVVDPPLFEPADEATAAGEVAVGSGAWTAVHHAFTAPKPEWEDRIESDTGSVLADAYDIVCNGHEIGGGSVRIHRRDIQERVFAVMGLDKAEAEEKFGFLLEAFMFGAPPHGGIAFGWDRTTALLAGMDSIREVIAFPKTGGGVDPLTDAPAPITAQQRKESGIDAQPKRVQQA

[2] = biological target: Shiga toxin 2 (Escherichia coli O157:H7) (UniProt P09385+P09386); experiment: E. coli 0.157:H7 Shiga Toxin SOP - stx2 screening assay; format: functional; set-up: scale not given: direction of the effect not stated beside the values; conditions: 30 µM

| SMILES | Percent Effect [1] [%] | Percent Effect [2] [%] |
| --- | --- | --- |
| O=C1CC[C@H]2[C@H](CCN2C(=O)C2CCOCC2)N1Cc1ccncc1 | -6.47 | -35.2 |
| COc1ccc(C2=CCN(C(=O)CN(C)Cc3ccoc3)CC2)cc1 | -8.11 | -67.5 |
| CC(C)CN1CCCC2(CCN(C(=O)c3cnccn3)C2)C1 (configuration not stated) | 1.03 | -7.5 |
| CC(C)c1cc(C(=O)N(C)Cc2cccc3ncccc23)n(C)n1 | -4.72 | -15 |
| O=C(c1ccc(NC2CC2)nc1)N1CCCC(n2cccn2)C1 (configuration not stated) | -1.7 | 14.7 |
| CC(C)COC(C)C(=O)NCc1ccc(N(C)C)cc1 (configuration not stated) | 5.65 | -8.68 |
| Cc1nc(N2CCN(C(=O)C(C)(C)C)CC2)cc(-n2cnc(C)c2C)n1 | 0.832 | -43.6 |
| O=C(CCN1CCCN(c2nccs2)CC1)Nc1ccccc1 | -1.81 | -52.2 |
| Cc1nc(C)n(CC2CCCCN2CC(=O)N(C)Cc2ccco2)n1 (configuration not stated) | 1.76 | 3.6 |
| N#Cc1cccc(CN2CC[C@@H]3[C@@H]2CC(=O)N3Cc2cccnc2)c1 | 4.04 | -0.447 |
| Cc1[nH]c(=O)[nH]c(=O)c1CN1CCCC(CCc2ccccc2)C1 (configuration not stated) | -0.814 | -2.29 |
| Cc1nc(C(=O)N2CCCC(n3cncn3)C2)cs1 (configuration not stated) | -3.48 | 1.3 |
| Cc1cc(N2CCN(C(=O)c3cc(Cl)c[nH]3)CC2)nc(N)n1 | 3.4 | -96.7 |
| CCNC(=O)c1ccc2c(c1)nc1n2CCN(Cc2ccco2)C1 | 3.83 | -56 |
| COc1ccc(C2=CCN(C(=O)CN(C)CC(C)C#N)CC2)cc1 (configuration not stated) | -3.34 | -65.5 |
| Cc1cnn(CC2CCCCN2C(=O)Cc2csc(C)n2)c1 (configuration not stated) | -2.23 | 1.16 |
| O=C(C1SCCc2sccc21)N1CCN(CCO)CC1 (configuration not stated) | -0.774 | 24.8 |
| O=C(NCCNc1cnccn1)C1CCN(C(=O)N2CCCC2)CC1 | 6.24 | -37.5 |
| Fc1ccc2[nH]c(C3CCCN3CCc3ccccn3)nc2c1 (configuration not stated) | 7.64 | -16.2 |
| CC(=O)N1[C@H](CN(C)C)C[C@@H]2CN(C(=O)c3cccc(F)c3)CC[C@@H]21 | -0.523 | -3.85 |
| CCc1nnc2n1CCN(C(=O)c1cc(Br)c[nH]1)C2 | -3.52 | -47.9 |
| CC(=O)N1CCC(Cc2cnc(-c3c(C)n[nH]c3C)cn2)C1 (configuration not stated) | -11.6 | -7.52 |
| Cc1nn(C)c(Cl)c1CNCc1cccnc1N1CCOCC1 | -7.19 | 4.19 |
| Cc1noc(C)c1C(=O)N1CCCC1c1c(C)nn(C)c1Cl (configuration not stated) | -3.2 | -9.41 |
| Cc1nc(C2CCCN2Cc2nc(C)c(C)o2)no1 (configuration not stated) | -0.728 | 7.48 |
| Cc1csc(C2CCCCN2C(=O)CN(C)Cc2ccccc2)n1 (configuration not stated) | -3.92 | 8.13 |

| SMILES | Percent Effect [1] [%] | Percent Effect [2] [%] |
| --- | --- | --- |
| CCOCC1CN(Cc2cnn(C)c2)Cc2ncn(CC3CC3)c21 (configuration not stated) | 2.64 | 3.02 |
| COCCN(Cc1ccoc1)C(=O)c1cccnc1SC | 1.65 | -0.408 |
| O=C(c1cccc2c1OCO2)N1CCCC1c1noc(C2CC2)n1 (configuration not stated) | -11.7 | -15.1 |
| COCc1nc(C(=O)NS(=O)(=O)c2cc(F)ccc2F)cs1 | -0.5 | -51.5 |
| Cc1nc(CN(C)C2CCN(CCCOc3ccccc3)C2)no1 (configuration not stated) | 2.8 | -39.6 |
| COc1cccc(OCC2CCCN(C3CCN(C(C)=O)CC3)C2)c1 (configuration not stated) | 4.72 | -0.97 |
| CC(NCc1ccccc1Br)c1ccc2[nH]c(=O)[nH]c2c1 (configuration not stated) | 5.02 | -5.76 |
| CCOCC1CN(C(=O)CS(C)(=O)=O)Cc2cnn(C)c21 (configuration not stated) | 1.19 | -6.98 |
| CSc1nccn1-c1cccc(C(=O)NCc2nnc(C)n2C)c1 | 4.52 | 19.7 |
| c1cc2nccc(CC3CCCN(Cc4ncc[nH]4)CC3)c2cn1 (configuration not stated) | 5.02 | -54.1 |
| COc1c(CNC(c2nccn2C)C(C)C)c(C)nn1C (configuration not stated) | 0.122 | 16.3 |
| COCCCC(=O)NS(=O)(=O)c1ccc2c(c1)OCCCO2 | -1.35 | 23.1 |
| O=C(c1cccc(CN2CCCC2)c1)N1CCCC(n2cncn2)C1 (configuration not stated) | 11.7 | 14 |
| CC(C)n1ccnc1C1CCN(C(=O)c2cc[nH]n2)CC1 | -0.496 | 14.3 |
| CNc1cc(CNC(=O)c2ccccn2)nc(-c2ccncc2)n1 | -1.21 | 5.89 |
| CN(C)C(=O)N1CCN(Cc2cnn(C)c2)CC2(CNC(=O)C2)C1 (configuration not stated) | 2.15 | -5.82 |
| Cc1cnc2n(c1=O)CC(C(=O)NC1CC1)CS2 (configuration not stated) | -3.65 | 0.421 |
| Cc1cc(CN2CCN(CC(O)c3ccccc3)CC2)no1 (configuration not stated) | -5.08 | 3.56 |
| CCc1nc(C)c([C@H]2CN(C)C[C@@H]2C(=O)NCCc2cnccn2)[nH]1 | -1.15 | -9.87 |
| COc1ccccc1OCCC(=O)N1CCCC1Cn1cc(C)cn1 (configuration not stated) | -0.922 | 29.9 |
| CC(C)C(Sc1nnc(C2CC2)n1C1CC1)C(=O)NCc1cccnc1 (configuration not stated) | -2.03 | -18.2 |
| COc1ccccc1S(=O)(=O)Nc1ccc2c(C(=O)O)c[nH]c2c1 | 3.46 | 12.9 |
| CC(=O)c1cc(CC(=O)NCc2ccc(CN(C)C)cc2)cs1 | 1.66 | -38.2 |
| O=C(NCC1CC1)C1CN(C(=O)c2cccc(Cl)c2)CC12CCOCC2 (configuration not stated) | 11.9 | -14.2 |
| CN(C(=O)CN1CCOC(Cn2cccn2)C1)c1nccs1 (configuration not stated) | 5.6 | -22.6 |
| CCc1nnc2n1CCN(C(=O)C(C)COCc1ccccc1)C2 (configuration not stated) | 0.562 | 31.4 |

| SMILES | Percent Effect [1] [%] | Percent Effect [2] [%] |
| --- | --- | --- |
| COc1cccc(N2CCN(CC(O)c3cc(C)ccc3C)CC2)c1 (configuration not stated) | 9.16 | -19.7 |
| CC(=O)NCC(=O)N1CC[C@H](OCC2CC2)[C@@H]1Cc1cccnc1 | 1.14 | 5.09 |
| O=C(Cn1cc(C(=O)O)ccc1=O)Nc1ccc(Cl)cc1F | -4.96 | -33.4 |
| CCOC(=O)CN1CCC2(CC1)CC(=O)c1ccc(OC)cc1O2 | -2.78 | 10.6 |
| Cc1ncsc1C(=O)NC1CCN(CC(=O)NCc2ccccc2)CC1 | 1.54 | 34.9 |
| CNC(=O)c1cccc(C2CNCCN2C)c1 (configuration not stated) | -2.1 | -13.8 |
| O=S(=O)(CCCN1CCCC1Cn1cccn1)c1ccccc1 (configuration not stated) | -2.01 | -4.23 |
| CC(C)C(=O)N1CCN(Cc2cc(-c3ccncc3)nn2C)CC1 | 0.491 | -50.3 |
| Cc1cc(C)n(CC2CCCN2CCCS(N)(=O)=O)n1 (configuration not stated) | -0.589 | -25.1 |
| Cn1ccc(CN2CCC(CCc3ccc(O)cc3)CC2)cc1=O | -1.67 | -46.5 |
| COc1ccc(CNC(=O)Nc2cccnc2N2CCCC2)cc1O | 0.235 | 10.6 |
| COc1cc2nc3n(c(=O)c2cc1OC)CCN(C)CC3 | -1.59 | -7.54 |
| CCn1cc(N2Cc3nc(N4CCOCC4)ncc3C2=O)cn1 | -3.92 | -20.5 |
| Cc1ccc(-c2nc(CN3CCc4nn(C)c(=O)cc4C3)co2)cc1 | 40.1 | -3.75 |
| O=C(CCC1CCCO1)NS(=O)(=O)c1ccc(Cl)cc1 (configuration not stated) | -1.43 | 21.6 |
| Cc1cc(C)n(C2CCCN(C(=O)c3c(C)c(C)n[nH]c3=O)C2)n1 (configuration not stated) | -2.4 | 2.19 |
| O=C(c1cnccn1)N1CCN(Cc2ccncc2)c2ncccc2C1 | 0.815 | -1.31 |
| CN(C)CC1CN(Cc2ccsc2)Cc2nccn2C1 (configuration not stated) | 4.71 | -1.56 |
| COc1ccc(C(N)c2cccc(S(C)(=O)=O)c2)cc1 (configuration not stated) | -2.54 | -7.65 |
| Cc1occc1C(=O)N1CCC2(CCC(=O)N(CC(N)=O)C2)CC1 | -2.4 | -17.1 |
| CCC(C)NC(=O)NCCCn1nc2ccccn2c1=O (configuration not stated) | 1.23 | 22.8 |
| CC(C)(O)CN1CCN(C(=O)c2cc(Cl)cc3cccnc23)CC1 | -3.59 | -18 |
| COc1ccc(C(=O)N2CCCC(CNS(C)(=O)=O)C2)cc1F (configuration not stated) | 1.03 | 22.9 |
| O=C(COc1ccccc1)N1CCC[C@]2(C[C@H](OCC3CC3)CO2)C1 | 1.3 | -10.4 |
| O=C([C@H]1CCCO1)N1CC[C@H](O)[C@@H]1Cc1ccncc1 | -1.01 | 1.58 |
| O=C(CCCNc1ncccn1)N1CCCC(n2cccn2)C1 (configuration not stated) | 3.16 | 1.16 |

| SMILES | Percent Effect [1] [%] | Percent Effect [2] [%] |
| --- | --- | --- |
| Cc1ccc(N2CC[C@H]3C[C@@H](C(=O)N4CCOCC4)O[C@H]3C2)nn1 | 0.749 | 12.8 |
| Cc1cnc2c(S(=O)(=O)NCC3CCN(C4CC4)C3)cccc2c1 (configuration not stated) | 3.65 | 25.5 |
| CCOc1cc(C(=O)N2CCCC(c3cc(C(N)=O)[nH]n3)C2)ccn1 (configuration not stated) | -1.21 | 25.9 |
| O=C(C1CCCc2[nH]ncc21)N1CCCC1 (configuration not stated) | 2.61 | -4.59 |
| CC(C)NC(=O)COc1nc(C(C)(C)C)no1 | 0.301 | 2.21 |
| N#Cc1ccc(OCCOc2ccccc2C(=O)N2CCOCC2)cc1 | 8.62 | -58.2 |
| Cc1ncsc1CCC(=O)NCc1cc2n(n1)CCN(C(=O)N(C)C)C2 | -4.32 | -29.5 |
| CCN(Cc1cccc2c1OCO2)C(=O)Nc1ccncc1 | -0.0463 | -14.2 |
| CN(Cc1ccc(F)cc1)CC1(O)CCCN(CC(C)(C)C)C1=O (configuration not stated) | -0.167 | 28.1 |
| O=C(COc1coc(CN2CCCCC2)cc1=O)Nc1ccc(Cl)cc1 | 3.86 | -36.2 |
| COc1ccc(OC)c(C(O)CN2CC(n3cccn3)C2)c1 (configuration not stated) | -0.9 | 21.2 |
| Cc1cc(C(=O)NCc2ccnc(N(C)C)c2)c(C)o1 | 5.55 | -9.84 |
| Cc1ccc(CN2Cc3c(C(=O)N(C)C)nn(C)c3C2)s1 | 1.3 | -23.6 |
| Cc1cc(OCC(=O)N2CCCC(c3ccn[nH]3)C2)no1 (configuration not stated) | -5.07 | 2.75 |
| O=C(CCSc1ccc(F)cc1)NS(=O)(=O)c1ccc2c(c1)OCCO2 | -0.411 | -1.47 |
| O=C(CN1C=Nc2ccccc2S1(=O)=O)NCCc1cccs1 | 0.225 | -2.28 |
| CC(=O)N1CCN(Cn2nc(-c3ccc(F)cc3)oc2=O)CC1 | 0.698 | -18.6 |
| COc1cccc(-c2nc(CNCCn3cccn3)cs2)c1 | -2.68 | -60.9 |
| c1ccc(CN2CCc3nnc(CN4CCCCC4)n3CC2)nc1 | 3.71 | 1.8 |
| COCCN1CC[C@@H]2O[C@@H](COCC(=O)N3CCCC3)CC[C@@H]21 | -4.13 | -8.7 |
| CCN(CC)C(=O)C(c1ccccc1)N1CCn2c(C)nnc2C1 (configuration not stated) | -4.06 | 4.2 |
| Cc1nc(NCCc2ccc(Cl)cc2)cc(C(=O)N2CCOCC2)n1 | 12.1 | -64.7 |
| O=C(CCc1ccc(Cl)s1)N1CCCC(n2cncn2)C1 (configuration not stated) | 2.08 | 5.05 |
